Reference: paper PMC7862700, “An all-to-all approach to the identification of sequence-specific readers for epigenetic DNA modifications on cytosine”

Experiments:
Assay in all cases: DAPPL (digital affinity profiling via proximity ligation, sequencing); 10 mM Tris-HCl pH 7.5, 50 mM NaCl, 1 mM DTT, 4% glycerol, room temperature, 30 min; GST-TFs on glutathione beads, 16-mer random dsDNA library, 0.1% formaldehyde crosslink after washing; high values mean tight binding
Conditions in all cases: protein: recombinant; tags: N-terminal GST; dsDNA, one strand shown
[1] = biological target: T1, ERF (Homo sapiens, UniProt P50548 1-548)
T1 sequence: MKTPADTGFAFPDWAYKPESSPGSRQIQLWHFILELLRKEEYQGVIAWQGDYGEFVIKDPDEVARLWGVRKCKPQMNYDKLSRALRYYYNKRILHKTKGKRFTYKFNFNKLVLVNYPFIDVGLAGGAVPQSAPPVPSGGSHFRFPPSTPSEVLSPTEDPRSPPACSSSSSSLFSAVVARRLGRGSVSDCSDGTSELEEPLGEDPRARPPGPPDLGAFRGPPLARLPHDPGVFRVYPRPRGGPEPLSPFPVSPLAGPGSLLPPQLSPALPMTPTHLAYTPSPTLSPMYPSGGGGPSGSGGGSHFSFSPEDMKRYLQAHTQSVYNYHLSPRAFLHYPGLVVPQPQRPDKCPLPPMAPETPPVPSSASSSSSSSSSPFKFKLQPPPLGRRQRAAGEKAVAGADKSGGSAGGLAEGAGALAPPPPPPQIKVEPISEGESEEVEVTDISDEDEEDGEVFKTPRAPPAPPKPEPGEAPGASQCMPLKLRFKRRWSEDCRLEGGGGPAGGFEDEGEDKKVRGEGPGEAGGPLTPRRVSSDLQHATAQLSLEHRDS
In short: (§1)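 Human transcription factors carrying a GST fusion were produced in yeast, bound to glutathione beads, tagged with DNA barcodes and pooled together with a tag-only sample. Each pool was held with 200 nmole of a random double-stranded 16-mer DNA library in Tris/NaCl/DTT/glycerol buffer for 30 min at room temperature, then washed, crosslinked in 0.1% formaldehyde, proximity-ligated with BsaI/T4 ligase (1 h, 37 °C), PCR-amplified and sequenced on an Illumina NextSeq500. Binding signal is the read frequency of each hexamer for a given factor divided by its frequency in the tag-only sample.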

[2] = biological target: T2, ETV3L (Homo sapiens, UniProt Q6ZN32 1-361)
T2 sequence: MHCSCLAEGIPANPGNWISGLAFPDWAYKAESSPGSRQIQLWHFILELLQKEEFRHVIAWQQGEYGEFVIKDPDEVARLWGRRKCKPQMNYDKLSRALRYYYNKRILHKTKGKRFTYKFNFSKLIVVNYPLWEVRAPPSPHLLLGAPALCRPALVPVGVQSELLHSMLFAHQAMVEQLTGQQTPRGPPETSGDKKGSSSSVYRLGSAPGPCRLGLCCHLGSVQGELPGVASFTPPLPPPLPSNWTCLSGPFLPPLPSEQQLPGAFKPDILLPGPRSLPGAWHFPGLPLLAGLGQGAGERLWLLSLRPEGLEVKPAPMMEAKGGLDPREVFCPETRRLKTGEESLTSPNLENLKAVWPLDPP
In short: as §1

[3] = biological target: T3, ETS2 (Homo sapiens, UniProt P15036 1-469)
T3 sequence: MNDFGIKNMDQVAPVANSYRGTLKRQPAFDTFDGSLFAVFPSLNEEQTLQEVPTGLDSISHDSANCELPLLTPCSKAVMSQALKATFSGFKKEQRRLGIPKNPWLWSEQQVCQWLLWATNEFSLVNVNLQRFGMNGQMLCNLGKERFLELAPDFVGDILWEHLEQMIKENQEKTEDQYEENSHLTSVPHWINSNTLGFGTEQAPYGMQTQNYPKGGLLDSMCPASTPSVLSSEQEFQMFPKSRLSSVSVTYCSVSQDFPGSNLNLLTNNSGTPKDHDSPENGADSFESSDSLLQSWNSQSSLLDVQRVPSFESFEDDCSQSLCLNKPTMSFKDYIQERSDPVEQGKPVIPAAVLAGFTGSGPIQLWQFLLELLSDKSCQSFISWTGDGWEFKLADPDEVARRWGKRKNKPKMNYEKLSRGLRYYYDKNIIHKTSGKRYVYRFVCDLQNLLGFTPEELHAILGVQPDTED
In short: as §1

[4] = biological target: T4, SPDEF (Homo sapiens, UniProt O95238 1-335)
T4 sequence: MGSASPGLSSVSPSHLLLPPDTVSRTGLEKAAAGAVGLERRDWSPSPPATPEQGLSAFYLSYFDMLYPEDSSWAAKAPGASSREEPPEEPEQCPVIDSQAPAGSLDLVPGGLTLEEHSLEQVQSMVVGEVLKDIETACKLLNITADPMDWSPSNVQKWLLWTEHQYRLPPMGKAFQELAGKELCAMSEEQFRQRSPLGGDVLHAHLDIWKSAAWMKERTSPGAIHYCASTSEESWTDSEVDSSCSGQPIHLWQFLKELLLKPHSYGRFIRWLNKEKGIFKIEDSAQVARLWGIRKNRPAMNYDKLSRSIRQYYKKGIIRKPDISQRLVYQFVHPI
In short: as §1

[5] = biological target: T5, ETV7 (Homo sapiens, UniProt Q9Y603 1-341)
T5 sequence: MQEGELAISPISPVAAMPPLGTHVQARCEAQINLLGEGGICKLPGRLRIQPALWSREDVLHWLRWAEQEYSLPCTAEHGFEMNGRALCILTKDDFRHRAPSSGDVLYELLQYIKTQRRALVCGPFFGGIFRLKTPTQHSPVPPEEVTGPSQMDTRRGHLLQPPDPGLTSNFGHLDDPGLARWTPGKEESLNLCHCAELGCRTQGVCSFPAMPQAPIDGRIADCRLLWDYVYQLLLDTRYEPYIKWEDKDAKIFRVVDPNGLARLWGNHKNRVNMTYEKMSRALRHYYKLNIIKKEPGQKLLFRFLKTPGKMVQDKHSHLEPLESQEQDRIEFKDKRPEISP
In short: as §1

[6] = biological target: T6, ELF5 (Homo sapiens, UniProt Q9UKW6-2 1-255)
T6 sequence: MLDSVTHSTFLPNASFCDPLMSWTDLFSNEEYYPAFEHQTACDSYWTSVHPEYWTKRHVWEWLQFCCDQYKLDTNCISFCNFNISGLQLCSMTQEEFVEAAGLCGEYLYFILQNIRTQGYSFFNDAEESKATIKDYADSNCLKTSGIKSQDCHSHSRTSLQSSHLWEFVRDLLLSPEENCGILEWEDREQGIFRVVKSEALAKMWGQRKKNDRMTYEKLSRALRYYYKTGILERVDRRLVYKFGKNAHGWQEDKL
In short: as §1

[7] = biological target: T7, ETV3 (Homo sapiens, UniProt P41162-2 1-143)
T7 sequence: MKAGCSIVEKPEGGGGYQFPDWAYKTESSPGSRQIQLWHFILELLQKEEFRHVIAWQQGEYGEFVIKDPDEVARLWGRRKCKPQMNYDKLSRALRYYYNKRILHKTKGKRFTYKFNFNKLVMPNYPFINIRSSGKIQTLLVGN
In short: as §1

[8] = biological target: ETV6 (Homo sapiens, UniProt P41212 1-452)
ETV6, sequence (P41212 whole entry): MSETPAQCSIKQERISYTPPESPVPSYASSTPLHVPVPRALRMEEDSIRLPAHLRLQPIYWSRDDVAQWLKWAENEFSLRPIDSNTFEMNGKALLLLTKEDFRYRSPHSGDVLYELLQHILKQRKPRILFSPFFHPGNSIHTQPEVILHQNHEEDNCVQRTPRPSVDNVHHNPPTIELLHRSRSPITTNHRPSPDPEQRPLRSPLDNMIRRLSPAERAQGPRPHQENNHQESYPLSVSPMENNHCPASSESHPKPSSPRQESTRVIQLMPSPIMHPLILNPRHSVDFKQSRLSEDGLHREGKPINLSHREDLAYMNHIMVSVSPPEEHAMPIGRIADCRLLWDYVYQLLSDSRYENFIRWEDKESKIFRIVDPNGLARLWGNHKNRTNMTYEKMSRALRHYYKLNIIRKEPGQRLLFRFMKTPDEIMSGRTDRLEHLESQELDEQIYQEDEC
In short: as §1

Sequence | binding signal [1] | binding signal [2] | binding signal [3] | binding signal [4] | binding signal [5] | binding signal [6] | binding signal [7] | binding signal [8]
AATATA | 1.39 fold enrichment (6-mer frequency, TF over GST control) | 1.31 fold enrichment (6-mer frequency, TF over GST control) | 1.34 fold enrichment (6-mer frequency, TF over GST control) | 1.23 fold enrichment (6-mer frequency, TF over GST control) | 1.36 fold enrichment (6-mer frequency, TF over GST control) | 1.33 fold enrichment (6-mer frequency, TF over GST control) | 1.35 fold enrichment (6-mer frequency, TF over GST control) | 1.36 fold enrichment (6-mer frequency, TF over GST control)
CGACGA | 1.12 fold enrichment (6-mer frequency, TF over GST control) | 1.13 fold enrichment (6-mer frequency, TF over GST control) | 1.13 fold enrichment (6-mer frequency, TF over GST control) | 1.13 fold enrichment (6-mer frequency, TF over GST control) | 1.11 fold enrichment (6-mer frequency, TF over GST control) | 1.09 fold enrichment (6-mer frequency, TF over GST control) | 1.12 fold enrichment (6-mer frequency, TF over GST control) | 1.17 fold enrichment (6-mer frequency, TF over GST control)
TAACCA | 1.1 fold enrichment (6-mer frequency, TF over GST control) | 1.13 fold enrichment (6-mer frequency, TF over GST control) | 1.12 fold enrichment (6-mer frequency, TF over GST control) | 1.05 fold enrichment (6-mer frequency, TF over GST control) | 1.09 fold enrichment (6-mer frequency, TF over GST control) | 1.09 fold enrichment (6-mer frequency, TF over GST control) | 1.13 fold enrichment (6-mer frequency, TF over GST control) | 1.04 fold enrichment (6-mer frequency, TF over GST control)
GCACAA | 1.16 fold enrichment (6-mer frequency, TF over GST control) | 1.08 fold enrichment (6-mer frequency, TF over GST control) | 1.12 fold enrichment (6-mer frequency, TF over GST control) | 1.05 fold enrichment (6-mer frequency, TF over GST control) | 1.09 fold enrichment (6-mer frequency, TF over GST control) | 1.1 fold enrichment (6-mer frequency, TF over GST control) | 1.14 fold enrichment (6-mer frequency, TF over GST control) | 1.11 fold enrichment (6-mer frequency, TF over GST control)
CTCGCT | 1.78 fold enrichment (6-mer frequency, TF over GST control) | 1.87 fold enrichment (6-mer frequency, TF over GST control) | 1.67 fold enrichment (6-mer frequency, TF over GST control) | 1.62 fold enrichment (6-mer frequency, TF over GST control) | 1.54 fold enrichment (6-mer frequency, TF over GST control) | 1.55 fold enrichment (6-mer frequency, TF over GST control) | 1.51 fold enrichment (6-mer frequency, TF over GST control) | 1.64 fold enrichment (6-mer frequency, TF over GST control)
ACTGCG | 1.26 fold enrichment (6-mer frequency, TF over GST control) | 1.26 fold enrichment (6-mer frequency, TF over GST control) | 1.35 fold enrichment (6-mer frequency, TF over GST control) | 1.24 fold enrichment (6-mer frequency, TF over GST control) | 1.21 fold enrichment (6-mer frequency, TF over GST control) | 1.25 fold enrichment (6-mer frequency, TF over GST control) | 1.25 fold enrichment (6-mer frequency, TF over GST control) | 1.18 fold enrichment (6-mer frequency, TF over GST control)
AAGCGG | 1.08 fold enrichment (6-mer frequency, TF over GST control) | 1.17 fold enrichment (6-mer frequency, TF over GST control) | 1.13 fold enrichment (6-mer frequency, TF over GST control) | 1.08 fold enrichment (6-mer frequency, TF over GST control) | 1.16 fold enrichment (6-mer frequency, TF over GST control) | 1.13 fold enrichment (6-mer frequency, TF over GST control) | 1.15 fold enrichment (6-mer frequency, TF over GST control) | 1.23 fold enrichment (6-mer frequency, TF over GST control)
GCACTC | 1.39 fold enrichment (6-mer frequency, TF over GST control) | 1.33 fold enrichment (6-mer frequency, TF over GST control) | 1.23 fold enrichment (6-mer frequency, TF over GST control) | 1.22 fold enrichment (6-mer frequency, TF over GST control) | 1.28 fold enrichment (6-mer frequency, TF over GST control) | 1.27 fold enrichment (6-mer frequency, TF over GST control) | 1.28 fold enrichment (6-mer frequency, TF over GST control) | 1.34 fold enrichment (6-mer frequency, TF over GST control)
ATCACT | 1.16 fold enrichment (6-mer frequency, TF over GST control) | 1.16 fold enrichment (6-mer frequency, TF over GST control) | 1.22 fold enrichment (6-mer frequency, TF over GST control) | 1.22 fold enrichment (6-mer frequency, TF over GST control) | 1.26 fold enrichment (6-mer frequency, TF over GST control) | 1.27 fold enrichment (6-mer frequency, TF over GST control) | 1.15 fold enrichment (6-mer frequency, TF over GST control) | 1.28 fold enrichment (6-mer frequency, TF over GST control)
CCTTGT | 1.29 fold enrichment (6-mer frequency, TF over GST control) | 1.05 fold enrichment (6-mer frequency, TF over GST control) | 1.26 fold enrichment (6-mer frequency, TF over GST control) | 1.37 fold enrichment (6-mer frequency, TF over GST control) | 1.19 fold enrichment (6-mer frequency, TF over GST control) | 1.52 fold enrichment (6-mer frequency, TF over GST control) | 1.31 fold enrichment (6-mer frequency, TF over GST control) | 1.06 fold enrichment (6-mer frequency, TF over GST control)
AATTCT | 1.33 fold enrichment (6-mer frequency, TF over GST control) | 1.29 fold enrichment (6-mer frequency, TF over GST control) | 1.29 fold enrichment (6-mer frequency, TF over GST control) | 1.23 fold enrichment (6-mer frequency, TF over GST control) | 1.26 fold enrichment (6-mer frequency, TF over GST control) | 1.22 fold enrichment (6-mer frequency, TF over GST control) | 1.25 fold enrichment (6-mer frequency, TF over GST control) | 1.25 fold enrichment (6-mer frequency, TF over GST control)
CACCTT | 1.33 fold enrichment (6-mer frequency, TF over GST control) | 1.14 fold enrichment (6-mer frequency, TF over GST control) | 1.24 fold enrichment (6-mer frequency, TF over GST control) | 1.31 fold enrichment (6-mer frequency, TF over GST control) | 1.12 fold enrichment (6-mer frequency, TF over GST control) | 1.21 fold enrichment (6-mer frequency, TF over GST control) | 1.31 fold enrichment (6-mer frequency, TF over GST control) | 1.25 fold enrichment (6-mer frequency, TF over GST control)
CAACAT | 1.23 fold enrichment (6-mer frequency, TF over GST control) | 1.2 fold enrichment (6-mer frequency, TF over GST control) | 1.17 fold enrichment (6-mer frequency, TF over GST control) | 1.17 fold enrichment (6-mer frequency, TF over GST control) | 1.08 fold enrichment (6-mer frequency, TF over GST control) | 1.16 fold enrichment (6-mer frequency, TF over GST control) | 1.22 fold enrichment (6-mer frequency, TF over GST control) | 1.09 fold enrichment (6-mer frequency, TF over GST control)
AGTACA | 1.06 fold enrichment (6-mer frequency, TF over GST control) | 1.09 fold enrichment (6-mer frequency, TF over GST control) | 1.16 fold enrichment (6-mer frequency, TF over GST control) | 1.31 fold enrichment (6-mer frequency, TF over GST control) | 1.21 fold enrichment (6-mer frequency, TF over GST control) | 1.17 fold enrichment (6-mer frequency, TF over GST control) | 1.2 fold enrichment (6-mer frequency, TF over GST control) | 1.24 fold enrichment (6-mer frequency, TF over GST control)
CTGAAG | 1.26 fold enrichment (6-mer frequency, TF over GST control) | 1.09 fold enrichment (6-mer frequency, TF over GST control) | 1.22 fold enrichment (6-mer frequency, TF over GST control) | 1.15 fold enrichment (6-mer frequency, TF over GST control) | 1.07 fold enrichment (6-mer frequency, TF over GST control) | 1.06 fold enrichment (6-mer frequency, TF over GST control) | 1.05 fold enrichment (6-mer frequency, TF over GST control) | 1.05 fold enrichment (6-mer frequency, TF over GST control)
